# PubChem BioAssay (EPA / NIEHS)
# Records with an inconclusive call do not appear. Active and inactive are the calls of the source. The calls were made as follows, unless noted: active = hit-call score of the fitted dose curve at least 0.9, where 1 is the maximum; inactive = score below 0.9.
# Columns and labels:
# [1] = ACEA_ER_80hr: ACEA Biosciences xCELLigence Real-Time Cell Analysis on Estrogen Receptor Agonism for Proliferation (AID 2282667; active = hit-call score of the fitted dose curve at least 0.9, where 1 is the maximum); details: T47D proliferation, impedance (xCELLigence), 80 h
# In short: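 Cell-growth kinetics were measured by impedance in T47D cells treated continuously with compound (top 100 uM final, 1:4 steps, 8 points). Activity at 80 h was scored as signal gain over the DMSO baseline.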
# [2] = molecular target: CCAAT/enhancer-binding protein beta (Homo sapiens) (UniProt P17676); assay: ATG_C_EBP_CIS: Attagene CIS-FACTORIAL HepG2 Assay for human CCAAT/Enhancer Binding Protein (C/EBP) beta (AID 2282927); details: HepG2 Attagene cis-factorial transcription factor reporter; actives raise or lower the signal
# Sequence of CCAAT/enhancer-binding protein beta (Homo sapiens) (P17676 whole entry, looked up, the tested form may be a part): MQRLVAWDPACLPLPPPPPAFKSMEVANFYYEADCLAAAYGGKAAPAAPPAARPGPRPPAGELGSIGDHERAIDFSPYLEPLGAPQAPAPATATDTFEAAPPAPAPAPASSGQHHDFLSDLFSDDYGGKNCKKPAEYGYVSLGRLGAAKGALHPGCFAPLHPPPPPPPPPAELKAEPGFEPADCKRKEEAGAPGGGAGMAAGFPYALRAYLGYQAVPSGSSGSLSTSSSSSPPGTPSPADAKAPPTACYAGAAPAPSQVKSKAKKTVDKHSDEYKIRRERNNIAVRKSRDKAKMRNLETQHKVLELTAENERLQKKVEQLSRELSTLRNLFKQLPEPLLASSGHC
# In short: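 Endogenous C/EBPb-driven reporter transcripts measured in transfected human HepG2 cells at 24 h via RT-PCR and capillary electrophoresis of labelled fragments. Activity fitted in both directions relative to DMSO baseline.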
# [3] = ATG_CMV_CIS: Attagene CIS-FACTORIAL HepG2 Assay for human CMV (Internal Marker) (AID 2282928); details: HepG2 CMV promoter reporter, transcription factor profiling; actives raise or lower the signal;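 also: endpoint acts as a background internal control marker rather than a target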
# In short: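 After transient transfection of HepG2 with reporter transcription units driven by cis-regulatory promoters, cells receive test chemical for 24 h. Labeled reporter amplicons, digested with HpaI, are sized and quantified by capillary electrophoresis against DMSO.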
# [4] = ATG_DR4_LXR_CIS: Attagene CIS-FACTORIAL HepG2 Assay for human Liver X Receptor (LXR), DR4 submotif (AID 2282929); details: HepG2 Attagene DR4 cis-reporter, mRNA transcription; actives raise or lower the signal
# In short: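 Endogenous factor activity at a DR4 cis-element is read as reporter mRNA in transiently transfected HepG2 cells. Exposure lasts 24 h; transcripts are amplified, fluorescently labelled and sized by capillary electrophoresis, with DMSO as baseline.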
# [5] = molecular target: Aryl hydrocarbon receptor (Homo sapiens) (UniProt P35869); assay: ATG_Ahr_CIS: Attagene CIS-FACTORIAL HepG2 Assay for human Aryl Hydrocarbon Receptor (Ahr) (AID 2282930); details: HepG2 AhR cis-factorial reporter transcription; actives raise or lower the signal
# Sequence of Aryl hydrocarbon receptor (Homo sapiens) (P35869 whole entry, looked up): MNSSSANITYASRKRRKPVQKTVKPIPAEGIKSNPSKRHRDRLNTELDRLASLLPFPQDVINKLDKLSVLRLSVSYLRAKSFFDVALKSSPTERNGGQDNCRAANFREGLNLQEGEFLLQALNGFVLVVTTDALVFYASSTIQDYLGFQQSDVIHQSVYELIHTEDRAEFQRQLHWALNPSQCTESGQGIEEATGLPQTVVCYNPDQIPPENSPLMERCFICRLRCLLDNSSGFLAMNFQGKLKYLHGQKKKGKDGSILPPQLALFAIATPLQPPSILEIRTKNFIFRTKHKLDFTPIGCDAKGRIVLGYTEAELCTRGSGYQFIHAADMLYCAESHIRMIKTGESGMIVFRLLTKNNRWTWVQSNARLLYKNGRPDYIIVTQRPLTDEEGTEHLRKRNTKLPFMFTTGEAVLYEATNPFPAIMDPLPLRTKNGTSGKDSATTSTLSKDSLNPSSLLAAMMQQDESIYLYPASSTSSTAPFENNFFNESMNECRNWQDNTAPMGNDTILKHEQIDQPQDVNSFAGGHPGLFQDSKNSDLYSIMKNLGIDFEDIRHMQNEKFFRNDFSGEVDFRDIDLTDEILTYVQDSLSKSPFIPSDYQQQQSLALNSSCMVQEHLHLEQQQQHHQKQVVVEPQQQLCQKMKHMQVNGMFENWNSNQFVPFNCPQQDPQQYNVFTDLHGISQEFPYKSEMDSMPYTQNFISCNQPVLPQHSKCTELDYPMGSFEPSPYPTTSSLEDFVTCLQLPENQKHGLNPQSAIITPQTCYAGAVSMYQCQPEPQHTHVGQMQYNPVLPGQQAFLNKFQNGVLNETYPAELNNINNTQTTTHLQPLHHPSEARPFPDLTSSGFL
# In short: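 Reporter mRNA levels, quantified by RT-PCR and fluorescent capillary electrophoresis, reflect endogenous AhR transcriptional activity in HepG2 cells carrying transfected cis-promoter reporter constructs. Readout at 24 h post-dose; gain or loss fitted against DMSO baseline.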
# [6] = ATG_AP_1_CIS: Attagene CIS-FACTORIAL HepG2 Assay for human Activator Protein 1 (AP-1) (AID 2282931); details: HepG2 Attagene cis-factorial AP-1 reporter mRNA; actives raise or lower the signal
# In short: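 Fluorescence of labelled PCR fragments separated by capillary electrophoresis gives reporter mRNA levels. HepG2 with transfected cis-regulated reporter units, 24 h exposure; DMSO serves as baseline for bidirectional curve fits.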
# [7] = ATG_AP_2_CIS: Attagene CIS-FACTORIAL HepG2 Assay for human Activator Protein 2 (AP-2) (AID 2282932); details: HepG2 AP-2 cis-reporter, Attagene transcription factor profiling; actives raise or lower the signal
# In short: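 Step one: transient transfection of HepG2 with reporter transcription units. Step two: 24 h chemical exposure. Step three: RNA extraction, RT-PCR, labelled fragment analysis by capillary electrophoresis; DMSO serves as baseline.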
# [8] = ATG_BRE_CIS: Attagene CIS-FACTORIAL HepG2 Assay for human Bone Morphogenetic Protein (BMP) Response Element (BRE) (AID 2282933); details: HepG2 BMP response element reporter, Attagene transcription factor profiling; actives raise or lower the signal
# In short: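 Gain- or loss-of-signal was derived by bidirectional fitting against DMSO controls. The signal came from reporter mRNA, measured by RT-PCR and capillary electrophoresis, in HepG2 cells transiently carrying multiple reporter units and dosed for 24 h.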
# [9] = molecular target: Retinoic acid receptor alpha (Homo sapiens) (UniProt P10276); assay: ATG_DR5_RAR_CIS: Attagene CIS-FACTORIAL HepG2 Assay for human Retinoic Acid Receptor Alpha (RARE), DR5 submotif (AID 2282934); details: HepG2 Attagene cis-factorial RARE DR5 reporter, mRNA; actives raise or lower the signal;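 as to AC50: reporter responds to endogenous RAR alpha beta and gamma in HepG2 not RARA alone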
# Sequence of Retinoic acid receptor alpha (Homo sapiens) (P10276 whole entry, looked up): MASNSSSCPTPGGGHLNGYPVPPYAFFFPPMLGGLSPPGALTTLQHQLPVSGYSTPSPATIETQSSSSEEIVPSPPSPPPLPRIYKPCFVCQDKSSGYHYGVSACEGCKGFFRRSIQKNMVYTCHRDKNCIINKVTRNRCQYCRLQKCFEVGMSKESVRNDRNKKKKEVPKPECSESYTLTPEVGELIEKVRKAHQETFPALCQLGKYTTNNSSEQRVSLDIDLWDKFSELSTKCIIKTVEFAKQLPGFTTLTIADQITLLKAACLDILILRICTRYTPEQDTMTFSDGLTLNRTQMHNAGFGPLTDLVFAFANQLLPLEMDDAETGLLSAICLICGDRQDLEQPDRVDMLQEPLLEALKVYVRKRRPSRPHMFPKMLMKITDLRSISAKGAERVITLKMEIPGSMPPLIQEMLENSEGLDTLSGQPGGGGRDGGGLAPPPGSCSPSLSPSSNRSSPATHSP
# In short: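 Reporter transcripts from a DR5-regulated unit, measured via RT-PCR plus capillary electrophoresis, reflect endogenous RAR activity in transiently transfected human HepG2 liver cells. Exposure lasted 24 h; gain or loss of signal scored against DMSO.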
# [10] = ATG_CRE_CIS: Attagene CIS-FACTORIAL HepG2 Assay for human cAMP Responsive Element (CRE) binding protein 3 (AID 2282926); details: HepG2 CRE cis-reporter, Attagene multiplexed mRNA; actives raise or lower the signal
# In short: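 We dosed HepG2 cells bearing multiple cis-promoter reporter units for 24 h and measured reporter mRNA by RT-PCR with capillary electrophoresis detection. Bidirectional concentration-response fitting used DMSO as negative control.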
structure (smiles),measurement,setting,value
CC1CCCCC1,outcome,[1],inactive
same,outcome,[2],inactive
same,outcome,[3],inactive
same,outcome,[4],inactive
same,outcome,[5],inactive
same,outcome,[6],inactive
same,outcome,[7],inactive
same,outcome,[8],inactive
same,outcome,[9],inactive
O=S(=O)(O)c1ccc(Cl)cc1,outcome,[1],inactive
same,outcome,[2],inactive
same,outcome,[3],inactive
same,outcome,[4],inactive
same,outcome,[5],inactive
same,outcome,[6],inactive
same,outcome,[7],inactive
same,outcome,[8],inactive
same,outcome,[9],inactive
F[Si-2](F)(F)(F)(F)F,outcome,[1],inactive
same,outcome,[2],inactive
same,outcome,[3],inactive
same,outcome,[4],inactive
same,outcome,[5],inactive
same,outcome,[6],inactive
same,outcome,[7],inactive
same,outcome,[8],inactive
same,outcome,[9],inactive
CCN=C1C=CC(=C(c2ccc(N(CC)CC)cc2)c2ccc(N(CC)CC)cc2)c2ccccc21,outcome,[1],inactive
same,AC50,[2],33.4 nM (active)
same,AC50,[3],0.905 µM (active)
same,AC50,[4],0.655 µM (active)
same,AC50,[6],0.191 µM (active)
same,AC50,[7],3.68 µM (active)
same,AC50,[8],0.0688 µM (active)
same,outcome,[9],inactive
Oc1ccc2c(c1)CCC2,outcome,[1],inactive
same,outcome,[2],inactive
same,outcome,[3],inactive
same,outcome,[4],inactive
same,outcome,[6],inactive
same,outcome,[7],inactive
same,outcome,[8],inactive
same,outcome,[9],inactive
N#CCCOCCC#N,outcome,[1],inactive
same,outcome,[3],inactive
same,outcome,[4],inactive
same,outcome,[5],inactive
same,outcome,[6],inactive
same,outcome,[7],inactive
same,outcome,[8],inactive
same,outcome,[9],inactive
CC(=O)C=O,outcome,[1],inactive
same,outcome,[3],inactive
same,outcome,[4],inactive
same,outcome,[5],inactive
same,outcome,[6],inactive
same,outcome,[7],inactive
same,outcome,[8],inactive
same,outcome,[9],inactive
COC(=O)c1ccc(C=O)cc1,outcome,[1],inactive
same,outcome,[2],inactive
same,outcome,[3],inactive
same,outcome,[4],inactive
same,outcome,[6],inactive
same,outcome,[7],inactive
same,outcome,[8],inactive
same,outcome,[9],inactive
Nc1cccnc1N,outcome,[1],inactive
same,outcome,[2],inactive
same,outcome,[3],inactive
same,AC50,[4],53.5 µM (active)
same,AC50,[5],27.4 µM (active)
same,AC50,[6],16.7 µM (active)
same,outcome,[7],inactive
same,outcome,[8],inactive
same,AC50,[9],65.8 µM (active)
c1ccc(C[P+](c2ccccc2)(c2ccccc2)c2ccccc2)cc1,AC50,[1],132 nM (active)
same,outcome,[2],inactive
same,outcome,[3],inactive
same,AC50,[4],100 µM (active)
same,outcome,[5],inactive
same,outcome,[6],inactive
same,outcome,[7],inactive
same,AC50,[8],10.7 µM (active)
same,outcome,[9],inactive
COC(F)(C(F)F)C(F)(F)F (configuration not stated),outcome,[1],inactive
same,outcome,[2],inactive
same,outcome,[3],inactive
same,outcome,[4],inactive
same,outcome,[5],inactive
same,outcome,[6],inactive
same,outcome,[7],inactive
same,outcome,[8],inactive
same,outcome,[9],inactive
CCC(=O)OC(C)c1ccccc1 (configuration not stated),outcome,[1],inactive
same,outcome,[10],inactive
same,outcome,[3],inactive
same,outcome,[4],inactive
same,outcome,[6],inactive
same,outcome,[7],inactive
same,outcome,[8],inactive
same,outcome,[9],inactive
CC1=CCC(=O)O1,outcome,[1],inactive
same,outcome,[2],inactive
same,outcome,[3],inactive
same,outcome,[4],inactive
same,outcome,[5],inactive
same,outcome,[6],inactive
same,outcome,[7],inactive
same,outcome,[8],inactive
same,outcome,[9],inactive
CCC(Cc1c(I)cc(I)c(N)c1I)C(=O)O (configuration not stated),AC50,[1],15500 nM (active)
same,outcome,[2],inactive
same,AC50,[3],62.6 µM (active)
same,outcome,[4],inactive
same,outcome,[5],inactive
same,AC50,[6],64.6 µM (active)
same,outcome,[7],inactive
same,outcome,[8],inactive
same,outcome,[9],inactive
CC(C)(C)c1cc(CCC(=O)OCC(COC(=O)CCc2cc(C(C)(C)C)c(O)c(C(C)(C)C)c2)(COC(=O)CCc2cc(C(C)(C)C)c(O)c(C(C)(C)C)c2)COC(=O)CCc2cc(C(C)(C)C)c(O)c(C(C)(C)C)c2)cc(C(C)(C)C)c1O,AC50,[1],173 nM (active)
same,outcome,[10],inactive
same,outcome,[3],inactive
same,outcome,[4],inactive
same,outcome,[6],inactive
same,outcome,[7],inactive
same,outcome,[8],inactive
same,outcome,[9],inactive
O=C(Cl)C(F)(F)C(F)(F)C(F)(F)C(F)(F)C(F)(F)C(F)(F)F,outcome,[10],inactive
same,outcome,[2],inactive
same,outcome,[3],inactive
same,outcome,[4],inactive
same,AC50,[6],159 µM (active)
same,outcome,[7],inactive
same,outcome,[8],inactive
same,outcome,[9],inactive
OCCCCC(F)(F)C(F)(F)C(F)(F)C(F)(F)F,outcome,[2],inactive
same,outcome,[3],inactive
same,outcome,[4],inactive
same,outcome,[5],inactive
same,outcome,[6],inactive
same,outcome,[7],inactive
same,outcome,[8],inactive
same,outcome,[9],inactive
Cc1cccc(C)n1,outcome,[10],inactive
same,outcome,[2],inactive
same,outcome,[3],inactive
same,outcome,[4],inactive
same,outcome,[5],inactive
same,outcome,[6],inactive
same,outcome,[7],inactive
same,outcome,[8],inactive
same,outcome,[9],inactive
O=C(O)C(F)(F)C(F)(F)C(F)(F)C(F)(F)C(F)(F)C(F)(F)C(F)F,outcome,[10],inactive
same,outcome,[2],inactive
same,outcome,[3],inactive
same,outcome,[4],inactive
same,outcome,[5],inactive
same,outcome,[6],inactive
same,outcome,[7],inactive
same,outcome,[8],inactive
same,outcome,[9],inactive
O=C(O)CCC(F)(F)C(F)(F)C(F)(F)C(F)(F)C(F)(F)C(F)(F)C(F)(F)F,outcome,[10],inactive
same,outcome,[2],inactive
same,outcome,[3],inactive
same,outcome,[4],inactive
same,outcome,[5],inactive
same,AC50,[6],94.3 µM (active)
same,outcome,[7],inactive
same,outcome,[8],inactive
same,outcome,[9],inactive
CCCCCC/C=C/CCCCCCCC(=O)O,outcome,[10],inactive
same,outcome,[2],inactive
same,outcome,[3],inactive
same,outcome,[4],inactive
same,outcome,[5],inactive
same,outcome,[6],inactive
same,outcome,[7],inactive
same,outcome,[8],inactive
same,outcome,[9],inactive
OCCCCl,outcome,[10],inactive
same,outcome,[2],inactive
same,outcome,[3],inactive
same,outcome,[4],inactive
same,outcome,[5],inactive
same,outcome,[6],inactive
same,outcome,[7],inactive
same,outcome,[8],inactive
same,outcome,[9],inactive
CCC(C)CO (configuration not stated),outcome,[10],inactive
same,outcome,[2],inactive
same,outcome,[3],inactive
same,outcome,[4],inactive
same,outcome,[5],inactive
same,outcome,[6],inactive
same,outcome,[7],inactive
same,outcome,[8],inactive
same,outcome,[9],inactive
O=C1c2ccccc2C(=O)c2c(Cl)cccc21,outcome,[10],inactive
same,outcome,[2],inactive
same,outcome,[3],inactive
same,outcome,[4],inactive
same,outcome,[5],inactive
same,outcome,[6],inactive
same,outcome,[7],inactive
same,outcome,[8],inactive
same,outcome,[9],inactive
